{
  "source": "PubChem BioAssay (NCI)",
  "note": "About 83,000 compounds went through this panel and 20% of them were active in at least one assay; those are over-represented in the sample as a whole.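 Testing used 96-well plates and a 48-hour single-concentration exposure. Example: -40 means 40% of the starting cells died.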 Unmarked numbers belong to inactive results. The source made the active and inactive calls. Rule for the calls: active = growth percent below 10; inactive = the rest.",
  "data": [
    {"tested_on": "SW-620 colon", "assay": "NCI-60 one-dose screen, 48 h (100 = growth as untreated, 0 = no growth, -100 = all killed)", "settings": "10 µM unless noted", "values": [
      {"smiles": "O=S(=O)(NCCCNc1cc(-c2cn(-c3ccccc3)nc2-c2cccc(O)c2)ccn1)c1ccc(Cl)cc1", "growth": "15.6%"},
      {"smiles": "COc1ccc(-c2nc3sccn3c2-c2ccnc(NCCCNS(=O)(=O)c3ccc(C)cc3)n2)cc1", "growth": "38.6%"},
      {"smiles": "O=C1c2ccccc2C(=O)c2c1oc1oc3c(c(=O)c21)c(=O)n(-c1ccccc1)c1ccccc31", "growth": "18.6%"},
      {"smiles": "C#CCC1(c2ccc(F)c(F)c2)NS(=O)(=O)c2ccccc21", "note": "(stereo not drawn)", "growth": "108%"},
      {"smiles": "Cc1nc(Nc2cccnc2)sc1C(=O)/C=C/c1ccc(F)cc1", "growth": "9.84% (active)"},
      {"smiles": "CCC#CC[C@H]1C/C=C2/C(=O)C=C[C@@H]2C/C=C\\CCCC(=O)O1", "growth": "0.0835% (active)"},
      {"smiles": "CNC(=O)Cc1nc(-c2cccc(NS(=O)(=O)c3c(F)cccc3F)c2F)c(-c2ccnc(Nc3ccccc3)n2)s1", "growth": "66.8%"},
      {"smiles": "CC(=O)Nc1ccc2c(c1)/C(=C\\C=C/c1ccc([N+](C)(C)C)cc1)c1ccccc1-2", "growth": "99%"},
      {"smiles": "COc1cc(OC)cc(-c2n[nH]nc2-c2ccc3c(c2)OCO3)c1", "growth": "30.8%"},
      {"smiles": "O=C1CCC/C=C\\C[C@H]2C=CC(=O)/C2=C/C[C@H](C/C=C\\CC(F)(F)F)O1", "growth": "-15.7% (active)"},
      {"smiles": "O=C(Nc1cccc(Cl)c1)c1cc([N+](=O)[O-])ccc1O", "growth": "58.7%"},
      {"smiles": "O=C1N=C(c2c(-c3[nH]c(=O)c4ccc(Br)cc4c3O)c(O)c3ccccc3c2O)C(=O)c2cc(Br)ccc21", "growth": "-70.7% (active)"},
      {"smiles": "COc1cc(-n2nc(C(=O)Nc3ccc(C(=O)O)cc3)nc2-c2ccccc2)cc(OC)c1OC", "growth": "101%"}
    ]}
  ]
}
